Outcome and AC50 data for eleven compounds are collected here from PubChem BioAssay (EPA / NIEHS).

Several values for one entry are separate records, joined by “and”; a condition that tells them apart may be missing. Equal values may be shown once. Activity calls are given as the source filed them. The calls were made as follows: active = hit-call score of the fitted dose curve at least 0.9, where 1 is the maximum; inactive = score below 0.9.

Read-out in the test: Interleukin-1 alpha (IL1a), IL1A (gene 3552)
The experiment in a line: BSK_BF4T_IL1a: BioMAP Diversity Plus: BF4T Assay for Interleukin-1 alpha (IL1a) Biomarker Activity (AID 2284264). As to conditions: primary human bronchial epithelial cells with fibroblasts. The protocol: BSK_BF4T is a cell-based, multiplexed-readout assay that uses bronchial epithelial cells and dermal fibroblasts, a human vascular primary cell, with measurements taken at 24 hours after chemical dosing in a microplate: 96-well plate.BSK_BF4T_IL1a is an assay component measured in the BSK_BF4T assay. It measures IL-1a antibody related to regulation of gene expression using ELISA technology.Data from the assay component BSK_BF4T_IL1a was analyzed at the endpoint, BSK_BF4T_IL1a, in the positive analysis fitting direction relative to DMSO as the negative control and baseline of activity. Using a type of binding reporter, gain or loss-of-signal activity can be used to understand protein changes. To generalize the intended target to other relatable targets, this assay endpoint is annotated to the 'cytokine' intended target family, where the subfamily is 'interleukins'.
The levels of cell surface (or secreted, indicated by the prefix "s") biomarker endpoints were measured by ELISA. Overt cytotoxicity to cells in confluent adherent cultures (all systems other than the BT system) was assessed by measuring total protein levels using sulforhodamine B (SRB) staining in parallel cultures at the time of biomarker measurements, indicated as SRB endpoints. For proliferation assays for adherent cell types, individual cell types are cultured at sub-confluence and relative cell numbers quantified by SRB staining at time points optimized for each system (48 h: 3C and CASM3C systems; 72 h: BT and HDF3CGF systems; 96 h: SAg system). SRB was performed by staining cells with 0.1% SRB after fixation with 10% TCA and reading wells at 560 nm.Viability and proliferation of PBMC (T cells) was quantified by Alamar Blue reduction for the SAg and BT systems. For PBMC viability (referred to as PBMC Cytotoxicity within the assay endpoint names), cells were plated (75,000/well in a 96-well plate) and then chemical samples added for 1 h before addition of activators, SEB and TSST-1 (20 ng/mL final concentration each). Cells were incubated for 90 h. Then, Alamar Blue (20 uL/well) (Invitrogen, Cat DAL1100) was added for 6 h, and the plates were read with a fluorescence microplate reader at 546/580 nm (excitation/emission). For PBMC proliferation, cells were plated and activated as above but incubated for only 16 h prior to addition of Alamar Blue. Plates were read after 6 h.
Regarding `O=C(O)CCC(F)(F)C(F)(F)C(F)(F)C(F)(F)C(F)(F)C(F)(F)F`, the result was inactive.
On the same count and under the same terms, the value for `O=S(=O)(O)C(F)(F)C(F)(F)C(F)(F)C(F)(F)C(F)(F)C(F)(F)C(F)(F)C(F)(F)C(F)(F)C(F)(F)F` was “inactive”.
`O=P(O)(O)CCC(F)(F)C(F)(F)C(F)(F)C(F)(F)C(F)(F)C(F)(F)F`: the outcome was inactive.
For `OCC(F)(F)C(F)(F)C(F)(F)C(F)(F)C(F)(F)C(F)(F)C(F)(F)C(F)(F)C(F)(F)C(F)(F)C(F)(F)F`, the outcome was inactive.
Same read-out and setting: for `CN(CCO)S(=O)(=O)C(F)(F)C(F)(F)C(F)(F)C(F)(F)C(F)(F)C(F)(F)C(F)(F)C(F)(F)F` the value was “inactive”; for `O=C(O)CCC(F)(F)C(F)(F)C(F)(F)C(F)(F)C(F)(F)F`, “inactive”.
Consider `C=CC(=O)OCCC(F)(F)C(F)(F)C(F)(F)C(F)(F)C(F)(F)C(F)(F)C(F)(F)C(F)(F)F`, for which the result was inactive.
As to `O=P(O)(O)CCC(F)(F)C(F)(F)C(F)(F)C(F)(F)C(F)(F)C(F)(F)C(F)(F)C(F)(F)F`, the outcome was inactive.
For `O=C(CC(=O)C(F)(F)C(F)(F)C(F)(F)F)c1cccs1`, the AC50 (commonly the concentration at which the activity in the assay is half-maximal) was 43 µM (active) and 45 µM (active).
Take `CN(Cc1cnc2nc(N)nc(N)c2n1)c1ccc(C(=O)N[C@@H](CCC(=O)O)C(=O)O)cc1`: the result was inactive.
On to `O=C(O)C(F)(F)OC(F)(F)C(F)(F)OC(F)(F)C(F)(F)OC(F)(F)C(F)(F)C(F)(F)C(F)(F)F`, for which the AC50 is 11 µM (active) and 13.4 µM (active).
